Data reported in ChEMBL document CHEMBL4513216, “Probing the Open Global Health Chemical Diversity Library for Multistage-Active Starting Points for Next-Generation Antimalarials” (ACS Infect Dis, 2020).
Screen size: about 69,000 compounds; about 8,600 (12%) showed an effect of 50% or more. The list comes from a sample in which strong results are over-represented; it also holds similar structures and randomly drawn compounds.

Each compound was assayed on Plasmodium berghei (assay: Screen against P. berghei liver stage (PbLuc), transformed with Luciferase, at 10uM). Conditions: tested at 10 uM.
Assay type: functional, HepG2
For `Cc1cc2c(=O)n3c(nc2s1)CCN(C(=O)c1scnc1C)CC3`, the INHIBITION was 40.9%. For `CN1C[C@H](COCC2CC2)[C@H]2CCN(Cc3ccco3)CC[C@H]2C1=O`, the INHIBITION was 33.4%. Compound `COCCN(Cc1ccoc1)C(=O)CSc1ccc(F)cc1` has an INHIBITION of 56.5%. `O=C(O)[C@@H]1CCN(C(=O)c2ccccn2)[C@@H]1c1ccc(F)cc1` was tested, and the INHIBITION was -8.58%. Compound `CCC(O)CN(c1ccccc1)S(=O)(=O)c1cnc(C)s1` (stereo not drawn) has an INHIBITION of 37.8%. Compound `CN1CC(=O)N(c2cccnc2)Cc2c(NC3CC3)ncnc21` has an INHIBITION of 41.6%. In the case of `CCC(O)Cn1nc(-c2ccc(C(=O)O)cc2)cc1-c1ccc(F)cc1` (stereo not drawn), the INHIBITION was 38.05%. `O=S1(=O)CCN2C(=N1)Oc1ccc(Cl)cc12` was tested, and the INHIBITION was 30.5%. `CC(C)C(NC(=O)Cn1nc2c(cc1=O)CCCC2)C(=O)O` (stereo not drawn) gave an INHIBITION of -0.621%. `CC(C)NC(=O)C1CCN(c2snc3ccccc23)CC1` showed an INHIBITION of -15.5%. `O=C(NCc1ccccc1)N1C[C@@H]2C[C@H](C(=O)N3CCCC3)[C@H](C1)O2` gave an INHIBITION of 15.3%. In the case of `O=C(c1ccc(=O)[nH]n1)N1CCc2ccccc21`, the INHIBITION was 38.8%. For `O=C(NC1CCCC1)C1(Cc2cc(C3CCOC3)no2)CCNCC1` (stereo not drawn), the INHIBITION was 26.7%. With `CN(C)S(=O)(=O)N1CC[C@]2(C[C@H](Oc3ncccc3F)CO2)C1` the INHIBITION was 34.1%. With `CC(C)COC(C)C(=O)NCc1ccc(Cn2ccnc2)cc1` (stereo not drawn) the INHIBITION was 58.3%. In the case of `c1ccc(CO[C@@H]2CO[C@@]3(CCN(Cc4ccccn4)C3)C2)nc1`, the INHIBITION was 1.58%. In the case of `CC(=O)NCC(=O)N1CCOC(c2cccc(N)n2)C1` (stereo not drawn), the INHIBITION was -24.4%. `Cn1cc(CN2CCCC23CCN(C(=O)c2ccccc2)CC3)cn1` gave an INHIBITION of -9.18%. `COc1ccc(CNC(=O)Nc2ccc(S(=O)(=O)C(F)F)cc2)cc1` was tested, and the INHIBITION was 66.2%. Work on `CCOCc1nc(N2CCOCC2)sc1C(=O)NCCCc1ccco1` yielded an INHIBITION of 24.5%. `Cc1cc(NC(=O)CNC2CCCN(c3cccnn3)C2)on1` (stereo not drawn) showed an INHIBITION of 21%. Work on `c1cc2c(cc1C1(CNC3=NCCN3)CCCC1)OCCO2` yielded an INHIBITION of 27.6%. Compound `Cc1cc(=O)[nH]c(-n2nc(C)c(CCC(=O)NCc3ccco3)c2C)n1` has an INHIBITION of 6.09%. Work on `Cc1cccc(-c2noc(CN3CCCCC3Cn3cncn3)n2)c1` (stereo not drawn) yielded an INHIBITION of 9.14%. In the case of `CN(CCc1ccccc1)Cc1c(C2CCOCC2)[nH]c2ncccc12`, the INHIBITION was 17.125%. Work on `COCc1cc(CN(C)C(=O)c2c[nH]nc2-c2cccc(F)c2)n[nH]1` yielded an INHIBITION of -11.2%. `NC(=O)c1cccc(CCNCc2cnc(C3CCC3)s2)c1` gave an INHIBITION of 82.5%. `NC(=O)C1(Cc2ccc(-c3ccccc3)cc2)CCNC1` (stereo not drawn) was tested, and the INHIBITION was 52.7%. Compound `COc1ccc(C(=O)N(Cc2cnn(C)c2)C(C)C)cc1OC(F)F` has an INHIBITION of 33.3%. In the case of `Cc1nc2c(C)cccc2cc1C(=O)N1CCC2(CCNCC2)CC1`, the INHIBITION was 47.7%. `O=C(NC1CCCOc2cc(Cl)ccc21)c1ccc(=O)[nH]n1` (stereo not drawn) was tested, and the INHIBITION was -10.9%. For `CN(Cc1cccc(F)c1)C(=O)c1cc2c([nH]c1=O)CCCC2=O`, the INHIBITION was 8.535%. `Cc1ccnc(C2CCCN2C(=O)CN(C)C)n1` (stereo not drawn) gave an INHIBITION of -16.5%. `COc1ccc(OCCc2sc(C3(O)CCCNCC3)nc2C)cc1` (stereo not drawn) showed an INHIBITION of 52.3%. In the case of `Cn1ccnc1CN1CCC(c2nc3ccccc3n2C)CC1`, the INHIBITION was 39.3%. In the case of `Cn1cc(CN2CCc3c(CNC(=O)C4CC4)cncc3C2)cn1`, the INHIBITION was -17.2%. With `COc1ccc(-c2cc3nn(CC(=O)NC(C)C)c(=O)n3c(C)n2)cc1` the INHIBITION was 53.2%. For `Cc1cc(C2CCC2)nc(NCC(C)(C)N2CCCC2)n1`, the INHIBITION was 57.2%. With `Cn1ccnc1CN1CCCN(C(=O)c2ccc3ccccc3c2)CC1` the INHIBITION was 27.8%. With `Cc1ccc(S(=O)(=O)N(C)CC(C)O)c(F)c1` (stereo not drawn) the INHIBITION was 6.99%. In the case of `COc1cccc(C(=O)NS(=O)(=O)c2cccc(C#N)c2)c1`, the INHIBITION was 38.8%. For `CO[C@H]1CCN(Cc2cnn(C)c2)[C@@H]2CN(Cc3cccnc3)C[C@H]12`, the INHIBITION was 0%. In the case of `COc1ccc(C)cc1C1(CNc2cncc(Cl)n2)CCOCC1`, the INHIBITION was -60.3%. With `Cc1ccc(CN2CCn3c(CN4CCN(C)CC4)cnc3C2C)s1` (stereo not drawn) the INHIBITION was 24.3%. Work on `Cc1cc2c(=O)n3c(nc2s1)CCN(Cc1cnc(C(C)C)nc1)CC3` yielded an INHIBITION of 43.7%. `COCc1nc(C(=O)NS(=O)(=O)c2ccc(F)cc2F)cs1` gave an INHIBITION of -1.95%. `Cc1cc(CN(Cc2ccccc2)C2CC2)on1` was tested, and the INHIBITION was 33.7%. `CC(CNC(=O)c1ccc(C#N)cc1)N1CCc2ccccc21` (stereo not drawn) gave an INHIBITION of 83.2%. `Fc1cnc(N2CCC3(CCCN(c4nncs4)C3)C2)nc1` (stereo not drawn) was tested, and the INHIBITION was 4.68%. Work on `Cc1ccsc1CN(Cc1nc2c(cnn2C)c(=O)[nH]1)C(C)C` yielded an INHIBITION of 31.533%. Compound `O=C(c1cccnc1)N1CCC2(CC1)CCN(c1ccsc1)C2=O` has an INHIBITION of 16.6%. `CCc1c(C)nc(-n2nc(C3CC3)cc2NC(C)=O)[nH]c1=O` gave an INHIBITION of 93.7%. With `COc1cc(Cl)cc(CN2CCCC(N3CCOCC3)C2)c1OC` (stereo not drawn) the INHIBITION was 15.7%.
